Compounds with a hit are over-represented: about 21% of the library has one in this group of screens.
VP16 counter – inhibits Gal4-VP16 luciferase reporter, ROR gamma counter-screen; Drosophila S2 Gal4-VP16 UAS-luciferase, luminescence, 20 h; Potency, µM (series often up to 53.6 µM), usual class: inhibitors; 310,000 tested, 3.5% active; AID 2546;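 note: Gal4-VP16 expression switched on by copper sulfate through the metallothionein promoter; nearly all actives have a fitted effect of over 50% in size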
DT40 TDP1 no CPT – qHTS for Inhibitors of human tyrosyl-DNA phosphodiesterase 1 (TDP1): qHTS in cells in absence of CPT. DT40 Tdp1-/- hTDP1 cells, no CPT, ATP luminescence, 48 h. Potency, µM (titrated, usually from 46.2 µM), actives largely listed as inhibitors. 420,000 tested, 15% active. AID 686978, 2013; note: nearly all actives have a fitted effect of over 55% in size
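No-CPT arm: Tdp1-/-;hTDP1 DT40 cells (400/well) plus compounds, incubated ≥48 hr at 37 °C. Readout CellTiter-Glo luminescence.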
ELG1 repair inh – blocks ELG1-dependent DNA repair in HEK293T cells | HEK293T ELG1-luciferase reporter, luminescence, 16 h; DNA damage induced by 5-fluorouridine | Potency, µM (titrated, usually from 46.1 µM), most hits filed as inhibitors | 330,000 tested, 2.3% active; note: nearly all actives have a fitted effect of over 55% in size
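Reporter activity after DNA damage by 5-fluorouridine is monitored. Compound-treated cells incubate 16 hr at 37 °C, then ONE-Glo is added for 30 min before luminescence reading.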
DT40 TDP1 CPT – DT40-hTDP1 cell growth loss with CPT; chicken DT40 Tdp1-/-;hTDP1 cells + 20 nM CPT, ATP luminescence, 48 h; Potency, µM (highest dose often 46.2 µM), usual class: inhibitors; 420,000 tested, 12% active; note: nearly all actives have a fitted effect of over 55% in size
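Chicken DT40 Tdp1-/- cells complemented with human TDP1, 400 cells/well, exposed to compounds plus 20 nM camptothecin for at least 48 h at 37 C; viability read as ATP content by CellTiter-Glo luminescence.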
IL1B secr inh – blocks inflammasome-driven IL-1 beta release. AID 743279. 360,000 tested, 4.7% active. THP-1 LPS/ATP IL-1B secretion, AlphaLISA, 16 h; active compounds read low. activity change, % at 57.5 µM; in the data active = activity change below about -50%; inconclusive = mostly about -30% to -49%
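THP-1 cells pretreated 1 hr with compounds (up to 57.5 uM final), then stimulated with LPS (250 ng/mL final) plus ATP (1.25 mM final); secreted IL-1B measured by AlphaLISA after 16 hr, decreased signal indicating inhibition.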
RORgamma inh – blocks mouse ROR gamma transcriptional activity | P51450 | Drosophila S2 Gal4-RORgamma UAS-luciferase reporter, 20 h | Potency, µM (doses to about 53.6 µM), usual class: inhibitors | 310,000 tested, 5.4% active; note: nearly all actives have a fitted effect of over 60% in size
Target sequence (P51450 whole entry, looked up, the tested form may be a part): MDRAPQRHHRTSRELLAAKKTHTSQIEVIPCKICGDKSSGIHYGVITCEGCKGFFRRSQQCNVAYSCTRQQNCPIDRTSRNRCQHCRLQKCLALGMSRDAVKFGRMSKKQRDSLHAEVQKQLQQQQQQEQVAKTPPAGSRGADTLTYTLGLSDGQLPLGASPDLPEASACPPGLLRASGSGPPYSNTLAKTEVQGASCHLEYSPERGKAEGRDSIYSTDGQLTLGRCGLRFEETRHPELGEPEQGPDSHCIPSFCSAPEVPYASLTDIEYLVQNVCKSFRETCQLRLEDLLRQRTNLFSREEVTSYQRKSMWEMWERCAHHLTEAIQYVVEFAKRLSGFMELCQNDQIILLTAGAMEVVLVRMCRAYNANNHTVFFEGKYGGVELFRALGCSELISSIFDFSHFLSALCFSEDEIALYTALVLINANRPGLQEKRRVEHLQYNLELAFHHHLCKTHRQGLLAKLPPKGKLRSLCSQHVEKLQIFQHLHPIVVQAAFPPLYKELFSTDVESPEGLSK
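A Gal4/UAS one-hybrid system in insect cells: metallothionein-promoter Gal4–ROR gamma fusion plus Photinus luciferase reporter. Copper sulfate 700 uM final, 20 hr ambient incubation, luminescent detection after 10 min with reagent.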
Numbers stand for hits; 0 = inactive; ? = inconclusive; - = no result shown; [ ] = dose if it differs, or a comment. Unless noted, calls come from the whole dose curve; as a rule, active = well fitted curve in the direction sought with a large enough effect; inconclusive = small, poorly fitted or top-dose-only effect, or another doubt; inactive = no such curve, though single readings can be large; an effect the other way counts as inactive or inconclusive.

SMILES | VP16 counter | DT40 TDP1 no CPT | ELG1 repair inh | DT40 TDP1 CPT | IL1B secr inh | RORgamma inh
COc1ccc(NC(=O)CC2C(=O)N(c3ccc(Cl)cc3)C(=S)N2CCc2ccncc2)cc1 (stereo not given) | 0 | ? | 0 | ? | 0 | 0
O=c1[nH]c(Cc2ccc(Cl)cc2)nc2ccccc12 | 0 | 0 | 0 | 0 | 0 | 0
Cc1csc2nc(COc3ccc(NC(=O)C(C)C)cc3)cc(=O)n12 | - | 0 | - | 0 | - | -
O=[N+]([O-])c1ccc(-c2csc(N/N=C/c3cccnc3)n2)cc1 | 0 | ? | 0 | 0 | ? | 0
COc1ccccc1N1CCN(CC(=O)c2ccc3ccn(C(C)=O)c3c2)CC1 | ? | ? | 0 | 2.9µM | 0 | ?
Cc1cc(C)c(OCC(=O)Nc2nc3ccccc3[nH]2)c(C)c1 | 0 | 0 | 0 | 0 | 0 | 11.2µM
CCCCNC(=O)C(NC(=O)c1ccc2ccccc2c1)C(=O)c1ccccc1 (stereo not given) | - | 0 | - | ? | 0 | -
OCC[C@H]1C[C@H](O)[C@@H](O)[C@]2(OCCc3ccccc32)O1 | - | 0 | 0 | 0 | 0 | -
COc1cc(C2CC(=O)Nc3cc(C)c(C)cc32)cc(OC)c1OC (stereo not given) | 0 | 11.6µM | 0 | 16.4µM | 0 | 0
CCOC(=O)c1[nH]c(C)c(C(=O)Nc2cc(OC)ccc2OC)c1C | 0 | 0.56µM | ? | 0.79µM | 0 | 0
CC(=O)N1CCCC1c1nc2ccccc2n1Cc1ccccc1 (stereo not given) | - | 0 | - | 0 | - | -
COc1ccc(C(=O)CSc2cc(C)nc(SCC(=O)c3ccc(C)cc3)n2)cc1 | 0 | 0 | 5.2µM | 0 | 0 | ?
Cc1ccc(C(=O)NCC(=O)N2CCCC(C(F)(F)F)C2)s1 (stereo not given) | - | 0 | ? | 0 | 0 | -
COC(=O)c1ccc(CSc2ccc3nnc(-c4ccc(F)cc4)n3n2)o1 | 0 | 21µM | 0 | ? | 0 | 0
COc1ccc(NC(=O)CCCc2nc(-c3ccco3)no2)c(OC)c1 | - | 0 | - | 0 | - | -
Cc1noc(C)c1S(=O)(=O)N(C)C[C@H]1Oc2ccc(NS(=O)(=O)c3ccccc3)cc2C(=O)N([C@H](C)CO)C[C@@H]1C | - | 0 | ? | 0 | 0 | -
Cc1cccc(Cn2c(Sc3nc(C)cs3)nc3c2c(=O)[nH]c(=O)n3C)c1 | 0 | 18.4µM | 0 | ? | 0 | 0
CCC(C)COC(=O)C(C#N)c1nc2ccccc2nc1N1CCCCC1 (stereo not given) | 0 | 16.4µM | 0 | ? | 0 | 5.01µM
CC(=O)Oc1ccc2c(c1)O/C(=C\c1ccncc1)C2=O | 0 | 0 | 0 | ? | ? | 0
Cc1ccc2c(CN(C)Cc3ccccc3)cc(=O)oc2c1 | - | ? | - | 18µM | 0 | -
CCOc1ccc(C(=O)N[C@H](C(=O)NNC(=O)c2cccs2)C(C)C)cc1 | - | 0 | ? | 0 | 0 | -
Cc1cc(C)c(S(=O)(=O)Nc2cccc3cccnc23)c(C)c1 | 0.316µM | - | - | - | - | 0.0891µM
Cc1ccccc1Oc1ccc2c(c1)[C@@H]1C[C@H](N(C)C(=O)c3ccc(C#N)cc3)[C@H]([C@H](C)O)C(=O)N1CC2 | - | ? | - | ? | 0 | -
Cc1ccc(/C=N/NC(=O)c2cc(C3CC3)nc3ccccc23)o1 | ? | 3.7µM | ? | 4.1µM | 0 | ?
CCOc1ccc(N=C2NC(=O)S/C2=C\c2ccc(N(C)C)cc2)cc1 | 0 | ? | ? | 0 | 0 | 0
SMILES | VP16 counter | DT40 TDP1 no CPT | ELG1 repair inh | DT40 TDP1 CPT | IL1B secr inh | RORgamma inh
O=P(CCc1ccccc1)(c1ccccc1)c1ccccc1 | - | 0 | - | 0 | 0 | -
Cc1cc(C)nc(NC(=NCCc2c[nH]c3ccccc23)NC(=O)C(C)(C)C)n1 | ? | 15µM | ? | ? | 0 | 7.1µM
COc1ccc(NC(=O)C2(C)CCN2C(=O)Cc2ccccc2)cc1OC (stereo not given) | - | ? | - | ? | 0 | -
COc1ccc(Cl)cc1NC(=O)Nc1ccccc1SC | 0 | ? | 0 | ? | 0 | 0
CN(Cc1ccccc1F)C(=O)CNC(=O)Cc1cccc2ccccc12 | 0 | 0 | 0 | 0 | 0 | 0
CC(CCc1ccccc1)NC(=O)COc1ccc(S(=O)(=O)N2CCOCC2)cc1[N+](=O)[O-] (stereo not given) | 0 | ? | 0 | ? | 0 | 0
Cc1ccc(-c2csc(C(C)(O)c3ccc(F)c(F)c3)n2)cc1C (stereo not given) | - | 0 | - | ? | 0 | -
Cc1ccc2nc(C)cc(C(=O)N3CCCC(N4CCN(c5ccccc5C)CC4)C3)c2c1 (stereo not given) | 0 | ? | 0 | 15µM | 0 | 0
Cc1ccc(C)c(N2CCN(C(c3ccc(F)cc3)c3nnc(-c4ccccc4)o3)CC2)c1 (stereo not given) | - | 15µM | - | ? | - | -
Cc1ccc(S(=O)(=O)CCc2nnc(NC(=O)c3cnccn3)s2)cc1 | 0 | 0 | 0 | 0 | 0 | 0
C=CCn1c(-c2cccc(Cl)c2)n[nH]c1=S | 7.1µM | 0 | 0 | 0 | 0 | 4µM
CC(C)c1ccc(/C=C2\SC(=O)N(CC(=O)NC3CCS(=O)(=O)C3)C2=O)cc1 (stereo not given) | 7.1µM | 16µM | ? | 23µM | 0 | ?
COc1ccc(C(=O)c2ccccc2Cl)cc1OC | 0 | 0 | 0 | 0 | 0 | 0
Cc1ccc(NC(=O)CNc2ccccc2N2CCCC2=O)cc1S(=O)(=O)N1CCOCC1 | - | ? | 0 | ? | 0 | -
c1ccc(-c2cc(-c3ccncc3)nc3ccc4ccccc4c23)cc1 | ? | ? | 0 | ? | 0 | 8.9µM
CC(C)(C)OC(=O)NCCCCCNC(=O)c1[nH]cnc1C(=O)N[C@@H](CCCCNC(=O)OC(C)(C)C)C(=O)OC(C)(C)C | ? | 16µM | ? | 16µM | 0 | ?
COC(=O)c1ccc2nc(-c3ccc(OC)c(OC)c3)c(Cc3cccc(F)c3)n2c1 | - | 13µM | - | 11.6µM | 0 | -
CCCc1cc(=O)oc2c3c(cc(OCC(=O)NCCN4CCOCC4)c12)OC(C)(C)CC3 | 0 | ? | 0 | ? | ? | 0
Cc1cccc(NC(=O)c2nc[nH]c2C(=O)NC[C@H](C)O)c1 | - | ? | - | 0 | 0 | -
CCOC(=O)C1CCN(C(=O)c2cc(S(=O)(=O)N3CCOCC3)ccc2C)CC1 | - | 0 | 0 | 0 | 0 | -
Cc1cc(SCC(=O)NN)c2cc(Br)ccc2n1 | 0 | ? | 0 | ? | -92 | 0
O=C(CCNC(=O)c1ccc(Cl)cc1)Nc1cc(C(F)(F)F)ccc1N1CCOCC1 | - | 23.1µM | - | 25.9µM | 0 | -
O=C(Nc1ccc(N2CCOCC2)cc1)C1CCN(C(=O)OCc2ccccc2)CC1 | 0 | 0 | 0 | 0 | 0 | 0
CC(=O)c1cccc(NS(=O)(=O)c2ccc(-c3cnc(C4CC4)o3)cc2)c1 | 8.91µM | 2.59µM | ? | 4.11µM | 0 | 0
O=C(CSc1ncnc2nc[nH]c12)Nc1nnc(SCc2ccc(Cl)c(Cl)c2)s1 | 0 | 18µM | 0 | 0 | 0 | 0
COc1ccc(NC(=O)COC(=O)c2ncc(Cl)c(Cl)c2Cl)c(OC)c1 | 0 | 0 | 0 | 0 | 0 | 0

Screening results (PubChem BioAssay)
